Some test systems named below: HCT-15 colon; HT29 colon; SNB-75 CNS; SNB-19 CNS; U251 CNS; SK-MEL-5 melanoma; LOX IMVI melanoma; SK-MEL-28 melanoma; PC-3 prostate; UACC-62 melanoma.
Holding throughout (assay): NCI-60 one-dose screen, 48 h (100 = growth as untreated, 0 = no growth, -100 = all killed)
Common to all, as to conditions: 10 µM unless noted

Molecules are shown by their SMILES. The panel holds about 83,000 compounds, 20% with a hit somewhere; the sample as a whole holds those more often.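 Activity criterion: percent growth below 10, measured after cells in 96-well plates were exposed to a single compound concentration for 48 hours.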 A number with no mark means an inactive call. The source made the active and inactive calls.

The results in this text go back to PubChem BioAssay (NCI).

On to `COc1ccc2c(c1)c(-c1nc(-c3c[nH]c4ncccc34)cs1)cn2CCCN1CCCCC1`, for which the growth was -5.93% (active) with HCT-15 colon; -51.8% (active) in the assay with HT29 colon; 46.9% in the assay on SNB-75 CNS; 43.9% in the assay on SNB-19 CNS; -17.7% (active) in the assay on U251 CNS; -87.6% (active) in the assay with SK-MEL-5 melanoma. Besides, the growth in the assay with LOX IMVI melanoma was -75.6% (active); with SK-MEL-28 melanoma it was -74.9% (active).

Take `COc1ccc(-c2cc(=O)oc3ccc(Cl)cc23)cc1F`: the growth in the assay with HCT-15 colon is 11.7%; with HT29 colon, -5.75% (active); in the assay on SNB-75 CNS it was 46%; with SNB-19 CNS, 23.5%; in the assay with U251 CNS it was 4.46% (active); in the assay on PC-3 prostate it was 11%. The growth in the assay with LOX IMVI melanoma is 21.9%; in the assay with SK-MEL-28 melanoma, 59.5%.

`O=c1[nH]c(=S)[nH]c2nc[nH]c12`: the growth with HCT-15 colon is 99.5%; in the assay on HT29 colon it was 103%; in the assay on SNB-75 CNS it was 84.6%; with SNB-19 CNS, 107%; in the assay with U251 CNS, 105%; in the assay on SK-MEL-5 melanoma, 110%. Further, the values for the growth with UACC-62 melanoma and in the assay with SK-MEL-28 melanoma were 97.6% and 110%, respectively.

In the case of `Cc1cccc(C)c1NC(=O)CSC(=S)N1CCCCC1`, the growth in the assay with HCT-15 colon is 105%; with HT29 colon it was 103%; in the assay with SNB-75 CNS it was 96%; in the assay on SNB-19 CNS, 111%; with U251 CNS it was 105%; with SK-MEL-5 melanoma it was 112%. Further, the growth is 98.2% in the assay on LOX IMVI melanoma and 105% in the assay on SK-MEL-28 melanoma.

Consider `NC1=NN=C2N(N)C(=O)c3cnn(-c4ccccc4)c3N2c2nc(-c3ccccc3)cc(-c3ccccc3)c21`, for which the growth in the assay with HCT-15 colon was 99.8%; in the assay on HT29 colon it was 102%; in the assay with SNB-75 CNS it was 86.2%; in the assay with SNB-19 CNS, 93.5%; in the assay on U251 CNS it was 96.3%; with SK-MEL-5 melanoma it was 94%. In addition, the growth was 82.9% in the assay on UACC-62 melanoma and 118% in the assay on SK-MEL-28 melanoma.

On to `Fc1ccc2[nH]cc(-c3nc(-c4c[nH]c5ncccc45)cs3)c2c1`, for which the growth was 20.3% in the assay with HCT-15 colon; 21.7% in the assay on HT29 colon; -17.2% (active) with SNB-75 CNS; 43.6% with U251 CNS; 43.8% with PC-3 prostate; 52.8% in the assay with SK-MEL-5 melanoma. Also, the values for the growth in the assay with UACC-62 melanoma and in the assay with SK-MEL-28 melanoma were 48.5% and 89%, respectively.

As for `O=C(O)c1cccc2c1Cc1cc([N+](=O)[O-])ccc1-2`, the growth with HCT-15 colon is 106%; with HT29 colon it was 112%; with SNB-75 CNS, 83.5%; with U251 CNS, 104%; in the assay on PC-3 prostate, 110%; in the assay with SK-MEL-5 melanoma, 105%. The growth in the assay with UACC-62 melanoma is 102%; in the assay on SK-MEL-28 melanoma it was 108%.

For the molecule `CC1c2ccccc2N(S(=O)(=O)c2ccccc2)C1C` (configuration not stated), the growth in the assay with HCT-15 colon was 70.5%; in the assay with HT29 colon, 67.8%; in the assay with SNB-75 CNS it was 86%; in the assay on U251 CNS it was 88%; with PC-3 prostate, 81.4%; in the assay on SK-MEL-5 melanoma it was 89.2%. For the same molecule, the growth in the assay on UACC-62 melanoma is 71.6%; with SK-MEL-28 melanoma, 92.1%.

`Cc1nn(-c2ccc(Cl)cc2)c(=O)n1CCn1cnc2ccccc21`: the growth with HCT-15 colon was 104%; with HT29 colon, 102%; in the assay with SNB-75 CNS, 106%; in the assay with U251 CNS, 101%; in the assay with PC-3 prostate, 104%; in the assay on SK-MEL-5 melanoma it was 113%. The growth in the assay with UACC-62 melanoma is 101%; in the assay with SK-MEL-28 melanoma, 114%.

Take `O=C1/C(=C\c2ccc(Br)o2)SC(=S)N1CCc1ccc(O)cc1`: the growth with HCT-15 colon was 72.1%; in the assay on HT29 colon, 114%; in the assay on SNB-75 CNS, 65.6%; in the assay on U251 CNS it was 96.5%; in the assay with PC-3 prostate it was 77.2%; in the assay on SK-MEL-5 melanoma it was 99.2%. The growth in the assay with UACC-62 melanoma is 64%; with SK-MEL-28 melanoma it was 55.3%.

On to `COc1cc(-c2nc(-c3ccccc3)c(-c3ccccc3)[nH]2)cc(OC)c1O`, for which the growth in the assay with HCT-15 colon was 11.1%; in the assay with HT29 colon it was 0.965% (active); in the assay with SNB-75 CNS, 29.7%; in the assay with U251 CNS, 5.45% (active); in the assay on PC-3 prostate, -58.6% (active); in the assay on SK-MEL-5 melanoma, -8.78% (active). The growth in the assay on UACC-62 melanoma was -60.6% (active); with LOX IMVI melanoma, -47.7% (active); in the assay with SK-MEL-28 melanoma it was -4.06% (active).

With `Cc1cc(N(CCNc2ccnc3cc(Cl)ccc23)Cc2ccco2)nc(Cl)n1`, the growth in the assay on HCT-15 colon was 1.35% (active); in the assay on HT29 colon, -33.4% (active); in the assay with SNB-75 CNS, -88.7% (active); in the assay on U251 CNS it was -66.5% (active); in the assay on PC-3 prostate, -54.4% (active); in the assay with SK-MEL-5 melanoma, -63.4% (active). The growth with LOX IMVI melanoma is -64.8% (active); with SK-MEL-28 melanoma, -33.4% (active).

For `Cc1ccc(-c2nc3ccc(Cl)cc3c(=O)n2N2C(=O)CSC2c2ccccc2Cl)cc1` (configuration not stated), the growth in the assay on HCT-15 colon is 86.9%; in the assay on HT29 colon it was 83.7%; with SNB-75 CNS, 36.1%; in the assay on U251 CNS it was 22.3%; in the assay with PC-3 prostate, 70.6%; in the assay with SK-MEL-5 melanoma it was 94%. Besides, the figures for the growth in the assay with UACC-62 melanoma, in the assay with LOX IMVI melanoma and with SK-MEL-28 melanoma were 77.3%, 89.1% and 98.6%, respectively.

Take `COc1cc(/C=N/Nc2ncnc3c2c(C)nn3-c2ccc(F)cc2)ccc1O`: the growth was 81.1% with HCT-15 colon; 92.3% in the assay on HT29 colon; 82.5% with SNB-75 CNS; 94.4% in the assay with U251 CNS; 73% in the assay on PC-3 prostate; 56.6% with SK-MEL-5 melanoma. Also, the figures for the growth in the assay on LOX IMVI melanoma and in the assay on SK-MEL-28 melanoma were 81% and 107%, respectively.

On to `Cc1cc(N(CCCNc2ccnc3cc(Cl)ccc23)Cc2ccco2)nc(N2CCOCC2)n1`, for which the growth with HCT-15 colon is 54.9%; in the assay with HT29 colon it was 34.9%; with SNB-75 CNS, 73.5%; in the assay on U251 CNS it was 84%; in the assay on PC-3 prostate it was 62.2%; in the assay with SK-MEL-5 melanoma, 54.5%. Also, the growth in the assay with LOX IMVI melanoma is 66%; in the assay with SK-MEL-28 melanoma, 77.6%.
